# The panel holds about 79,000 compounds, 15% with a hit somewhere; the sample as a whole holds those more often. A number with no mark means an inactive call. The source made the active and inactive calls. Rule as the data show it: active = growth inhibition above about 70%; inactive = the rest.
# How the values were obtained:
# [1] = NCI Yeast Anticancer Drug Screen. Data for the rad52 strain (AID 147);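 also: 0% = growth of vehicle-treated control cultures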; details: S. cerevisiae rad52 mutant growth inhibition, stronger effect = higher value
# In short: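 Read-out: growth inhibition versus vehicle-treated controls. Cells were a DNA repair-deficient yeast strain treated with compounds.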
# [2] = NCI Yeast Anticancer Drug Screen. Data for the wt1 strain (AID 149);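 also: 0% = growth of vehicle-treated wt1 cultures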; details: S. cerevisiae wt1 strain (SPY 50644) growth inhibition, stronger effect = higher value
# In short: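 Readout: yeast growth inhibition, normalised to vehicle controls, in the wt1 strain exposed to test compounds.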
# [3] = NCI Yeast Anticancer Drug Screen. Data for the rad50EPP+ strain (AID 151);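 also: 0% = growth of vehicle-treated control cultures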; details: S. cerevisiae rad50 mutant strain, stronger effect = higher value
# In short: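 Growth inhibition read against vehicle controls in rad50EPP+ yeast, a strain altered in DNA damage repair, after compound exposure.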
# [4] = NCI Yeast Anticancer Drug Screen. Data for the mgt1 strain (AID 153); details: S. cerevisiae mgt1 mutant growth inhibition, stronger effect = higher value
# In short: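 mgt1 yeast grown with test compound; read-out is growth inhibition versus vehicle-treated cultures.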
# [5] = NCI Yeast Anticancer Drug Screen. Data for the rad50 strain (AID 155);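 also: 0% = growth of vehicle-only cultures of the same strain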; details: S. cerevisiae rad50 strain growth inhibition, stronger effect = higher value
# In short: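 Compounds were tested on a yeast strain with an engineered DNA damage repair alteration; the reported value is growth inhibition normalised to vehicle treatment.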
# [6] = NCI Yeast Anticancer Drug Screen. Data for the mec2-1 strain (AID 157); details: S. cerevisiae mec2-1 strain, stronger effect = higher value
# In short: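 Yeast mec2-1 mutant treated with compound. Readout: growth inhibition vs vehicle controls.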
# [7] = NCI Yeast Anticancer Drug Screen. Data for the rad14 strain (AID 159);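 also: 0% = growth of vehicle-treated control cultures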; details: S. cerevisiae rad14 strain growth inhibition, stronger effect = higher value
# In short: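 Compound-treated yeast with a defined DNA-repair lesion; growth inhibition normalised to vehicle-treated cultures.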
# [8] = NCI Yeast Anticancer Drug Screen. Data for the sgs1 mgt1 strain (AID 161);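 also: 0% = growth of cultures given vehicle only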; details: S. cerevisiae sgs1 mgt1 strain, stronger effect = higher value
# In short: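 Mutant yeast exposed to compound; growth scored against vehicle-only wells.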
# [9] = NCI Yeast Anticancer Drug Screen. Data for the CLN2oe strain (AID 163);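 also: 0% = growth of vehicle-only control cultures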; details: S. cerevisiae CLN2oe strain, stronger effect = higher value
# In short: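 Read-out: yeast growth inhibition, expressed relative to vehicle-only controls. The strain bears an engineered cell-cycle alteration.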
# [10] = NCI Yeast Anticancer Drug Screen. Data for the cln2 rad14 strain (AID 165);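 also: 0% = growth equal to vehicle treated cultures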; details: S. cerevisiae cln2 rad14 strain, stronger effect = higher value
# In short: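 cln2 rad14 yeast strain; compound exposure; growth inhibition read vs vehicle controls.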
# [11] = NCI Yeast Anticancer Drug Screen. Data for the bub3 strain (AID 167); details: S. cerevisiae bub3 mutant strain, stronger effect = higher value
# In short: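 Growth of a checkpoint-deficient yeast mutant is measured after compound exposure. Values represent inhibition relative to vehicle.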
# [12] = NCI Yeast Anticancer Drug Screen. Data for the wt2 strain (AID 169);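 also: 0% = growth of vehicle-treated yeast cultures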; details: S. cerevisiae wt2 strain growth inhibition, stronger effect = higher value
# In short: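 Read-out: growth inhibition versus vehicle-treated control cultures after compound exposure of the yeast strain.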
# [13] = NCI Yeast Anticancer Drug Screen. Data for the mlh1 strain (AID 171);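 also: 0% = growth of vehicle-treated control cultures of the same strain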; details: S. cerevisiae mlh1 strain growth inhibition, stronger effect = higher value
# In short: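 Read-out: growth inhibition versus vehicle controls. Strain: engineered yeast with a defined DNA repair or cell cycle defect, compound-treated.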
# [14] = NCI Yeast Anticancer Drug Screen. Data for the sgs1 strain (AID 173);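 also: 0% = growth of vehicle-only control cultures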; details: S. cerevisiae sgs1 mutant, stronger effect = higher value
# In short: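 Read-out: yeast growth inhibition relative to vehicle controls, following compound exposure of a strain with a defined DNA repair/cell cycle alteration.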
# [15] = NCI Yeast Anticancer Drug Screen. Data for the mlh1 rad18 strain (AID 175); details: S. cerevisiae mlh1 rad18 strain growth inhibition, stronger effect = higher value
# In short: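 Yeast w/ defined DNA-repair lesions; compound exposure; growth vs vehicle controls → % inhibition.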
# [16] = NCI Yeast Anticancer Drug Screen. Data for the rad18 strain (AID 177); details: S. cerevisiae rad18 mutant growth inhibition, stronger effect = higher value
# In short: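 Readout: growth inhibition vs vehicle controls. Cells: genetically altered yeast strain, DNA repair defect.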
# [17] = at 5.0 µM (retest, dose inferred, filed as 0.5)
# [18] = at 50.0 µM (retest, dose inferred, filed as 5.0)
compound,measurement,setting,value
COc1c2c(c3c(c1CCC(=O)O)OC(C)(C)C=C3)OC(C)(C)C=C2,growth inhibition,[1]; at 1.2 µM,-3%
same,growth inhibition,[1]; at 3.7 µM,1%
same,growth inhibition,[1]; at 11.0 µM,10%
same,growth inhibition,[1]; at 33.0 µM,62%
same,growth inhibition,[1]; at 100.0 µM,98% (active)
same,growth inhibition,[2]; at 1.2 µM,0%
same,growth inhibition,[2]; at 3.7 µM,2%
same,growth inhibition,[2]; at 11.0 µM,13%
same,growth inhibition,[2]; at 33.0 µM,49%
same,growth inhibition,[2]; at 100.0 µM,97% (active)
same,growth inhibition,[3]; at 1.2 µM,-3%
same,growth inhibition,[3]; at 3.7 µM,1%
same,growth inhibition,[3]; at 11.0 µM,5%
same,growth inhibition,[3]; at 33.0 µM,15%
same,growth inhibition,[3]; at 100.0 µM,35%
same,growth inhibition,[4]; at 1.2 µM,-1%
same,growth inhibition,[4]; at 3.7 µM,0%
same,growth inhibition,[4]; at 11.0 µM,15%
same,growth inhibition,[4]; at 33.0 µM,61%
same,growth inhibition,[4]; at 100.0 µM,99% (active)
same,growth inhibition,[5]; at 1.2 µM,-1%
same,growth inhibition,[5]; at 3.7 µM,-3%
same,growth inhibition,[5]; [17],15%
same,growth inhibition,[5]; at 11.0 µM,19%
same,growth inhibition,[5]; at 33.0 µM,54%
same,growth inhibition,[5]; [18],45%
same,growth inhibition,[5]; at 50.0 µM,58.2%
same,growth inhibition,[5]; at 100.0 µM,98% (active)
same,growth inhibition,[6]; at 1.2 µM,-2%
same,growth inhibition,[6]; at 3.7 µM,2%
same,growth inhibition,[6]; [17],-1%
same,growth inhibition,[6]; at 11.0 µM,20%
same,growth inhibition,[6]; at 33.0 µM,59%
same,growth inhibition,[6]; [18],49%
same,growth inhibition,[6]; at 50.0 µM,65.8%
same,growth inhibition,[6]; at 100.0 µM,98% (active)
same,growth inhibition,[7]; at 1.2 µM,0%
same,growth inhibition,[7]; at 3.7 µM,2%
same,growth inhibition,[7]; at 11.0 µM,11%
same,growth inhibition,[7]; at 33.0 µM,53%
same,growth inhibition,[7]; at 100.0 µM,98% (active)
same,growth inhibition,[8]; [17],-3%
same,growth inhibition,[8]; [18],32%
same,growth inhibition,[8]; at 50.0 µM,69.8%
same,growth inhibition,[9]; at 1.2 µM,-1%
same,growth inhibition,[9]; at 3.7 µM,-1%
same,growth inhibition,[9]; at 11.0 µM,27%
same,growth inhibition,[9]; at 33.0 µM,80% (active)
same,growth inhibition,[9]; at 100.0 µM,99% (active)
same,growth inhibition,[10]; [17],43%
same,growth inhibition,[10]; [18],82% (active)
same,growth inhibition,[10]; at 50.0 µM,91.2% (active)
same,growth inhibition,[11]; at 1.2 µM,-7%
same,growth inhibition,[11]; at 3.7 µM,-1%
same,growth inhibition,[11]; [17],-13%
same,growth inhibition,[11]; at 11.0 µM,6%
same,growth inhibition,[11]; at 33.0 µM,58%
same,growth inhibition,[11]; [18],20%
same,growth inhibition,[11]; at 50.0 µM,71.9% (active)
same,growth inhibition,[11]; at 100.0 µM,97% (active)
same,growth inhibition,[12]; at 1.2 µM,-1%
same,growth inhibition,[12]; at 3.7 µM,2%
same,growth inhibition,[12]; at 11.0 µM,17%
same,growth inhibition,[12]; at 33.0 µM,56%
same,growth inhibition,[12]; at 100.0 µM,98% (active)
same,growth inhibition,[13]; at 1.2 µM,2%
same,growth inhibition,[13]; at 3.7 µM,3%
same,growth inhibition,[13]; at 11.0 µM,20%
same,growth inhibition,[13]; at 33.0 µM,39%
same,growth inhibition,[13]; at 100.0 µM,99% (active)
same,growth inhibition,[14]; at 1.2 µM,0%
same,growth inhibition,[14]; at 3.7 µM,4%
same,growth inhibition,[14]; at 11.0 µM,20%
same,growth inhibition,[14]; at 33.0 µM,59%
same,growth inhibition,[14]; at 100.0 µM,98% (active)
same,growth inhibition,[15]; [17],3%
same,growth inhibition,[15]; [18],43%
same,growth inhibition,[15]; at 50.0 µM,76.4% (active)
same,growth inhibition,[16]; at 1.2 µM,3%
same,growth inhibition,[16]; at 3.7 µM,8%
same,growth inhibition,[16]; at 11.0 µM,22%
same,growth inhibition,[16]; at 33.0 µM,51%
same,growth inhibition,[16]; at 100.0 µM,97% (active)

# Source: PubChem BioAssay (NCI)
